From paper PMC12864922, “TDP-43 directly inhibits mRNA accumulation in neurites through modulation of mRNA stability”
Over roughly 9,900 sequences, “r (bound/input frequency ratio)” has its median near 0.7; the highest 2% begin near 6.5. Shown is part of a subset that was picked to be rich in the highest values.

B1: ENSMUSG00000032194.151|Kank2|256:260 (ssRNA)
RNA: GGGAGUUCUACAGUCCGACGAUCGCUUCGAUAUCCGCAUGCUAACUUCUAGAAAUACUUUCAGACCUACAGACAAAAAAGAAAAAAGGCCAUUCCGGAGUGACUCCCAGCAUCACAGCCCAGAACCUCCUCCUCAAAGGAGAGUAAACAGAGACUGUGAUACUGACCAAGUACAGGCGCUCGCUAUGAAGCCCAUAUGUUCCUGAUUAAGAGCUGGCUGGCCUCAGAGCACUCCCAGAACUAGCUUAAAGUGACAGGCUUUGCUGAAAUCCAAAGGGACAAAAGAGUAGUUUUAUGUUACACACUCUUGCGGUCGCACUAGUGUGGAAUUCUCGGGUGUCAAGG
B2: ENSMUSG00000029028.13|Lrrc47|42:46;48:52;64:69;71:75;77:81;93:98;100:104;106:110;127:131;143:148;150:154;166:170;173:177;179:183;195:200;202:206;223:227;229:233 … (ssRNA)
RNA: GGGAGUUCUACAGUCCGACGAUCGCUUCGAUAUCCGCAUGCUACCCUCCCCACGUGACUGUGGUCCGCUGACAGGCUCCUGUAGCACACGCACACCUGUAGGUGUCACACACGCACACGCACACCUGUAGGUGUCACACACGCACACGCACACCUAUAGGUAUCUGUGGCACACCUGUAGGUGUCACACACGCACACCUGUAGGUGUCACACAAGCACACGCACACCUGUAGGUGUCACACACGCACACCUAGGUGUCUGUAUAGCACACGCACACCUGUAGAUGUCACACAAGCAUACGGUGCUCUUGCGGUCGCACUAGUGUGGAAUUCUCGGGUGUCAAGG
B3: ENSMUSG00000029028.12|Lrrc47|48:52;54:58;70:75;77:81;83:87;99:104;106:110;112:116;133:137;149:154;156:160;172:176;179:183;185:189;201:206;208:212;229:233;235:23 … (ssRNA)
RNA: GGGAGUUCUACAGUCCGACGAUCGCUUCGAUAUCCGCAUGCUACACCCUCCCUCCCCACGUGACUGUGGUCCGCUGACAGGCUCCUGUAGCACACGCACACCUGUAGGUGUCACACACGCACACGCACACCUGUAGGUGUCACACACGCACACGCACACCUAUAGGUAUCUGUGGCACACCUGUAGGUGUCACACACGCACACCUGUAGGUGUCACACAAGCACACGCACACCUGUAGGUGUCACACACGCACACCUAGGUGUCUGUAUAGCACACGCACACCUGUAGAUGUCACACAAGGUACUCUUGCGGUCGCACUAGUGUGGAAUUCUCGGGUGUCAAGG
B4: ENSMUSG00000029028.11|Lrrc47 (ssRNA)
RNA: GGGAGUUCUACAGUCCGACGAUCGCUUCGAUAUCCGCAUGCUACCUGAUCACCCUCCCUCCCCACGUGACUGUGGUCCGCUGACAGGCUCCUGUAGGUGUGGGUGUGCUGUAGGUGUCUGUGUGGGUGUGGGUGUGCUGUAGGUGUCUGUGUGGGUGUGGGUGUGCUAUAGGUAUCUGUGGGUGUGCUGUAGGUGUCUGUGUGGGUGUGCUGUAGGUGUCUGUGUAGGUGUGGGUGUGCUGUAGGUGUCUGUGUGGGUGUGCUAGGUGUCUGUAUAGGUGUGGGUGUGCUGUAGAUGUCUGUGCUCUUGCGGUCGCACUAGUGUGGAAUUCUCGGGUGUCAAGG
B5: ENSMUSG00000029028.13|Lrrc47 (ssRNA)
RNA: GGGAGUUCUACAGUCCGACGAUCGCUUCGAUAUCCGCAUGCUACCCUCCCCACGUGACUGUGGUCCGCUGACAGGCUCCUGUAGGUGUGGGUGUGCUGUAGGUGUCUGUGUGGGUGUGGGUGUGCUGUAGGUGUCUGUGUGGGUGUGGGUGUGCUAUAGGUAUCUGUGGGUGUGCUGUAGGUGUCUGUGUGGGUGUGCUGUAGGUGUCUGUGUAGGUGUGGGUGUGCUGUAGGUGUCUGUGUGGGUGUGCUAGGUGUCUGUAUAGGUGUGGGUGUGCUGUAGAUGUCUGUGUAGGUAUGGGUGCUCUUGCGGUCGCACUAGUGUGGAAUUCUCGGGUGUCAAGG
B6: ENSMUSG00000029028.11|Lrrc47|54:58;60:64;76:81;83:87;89:93;105:110;112:116;118:122;139:143;155:160;162:166;178:182;185:189;191:195;207:212;214:218;235:239;241:2 … (ssRNA)
RNA: GGGAGUUCUACAGUCCGACGAUCGCUUCGAUAUCCGCAUGCUACCUGAUCACCCUCCCUCCCCACGUGACUGUGGUCCGCUGACAGGCUCCUGUAGCACACGCACACCUGUAGGUGUCACACACGCACACGCACACCUGUAGGUGUCACACACGCACACGCACACCUAUAGGUAUCUGUGGCACACCUGUAGGUGUCACACACGCACACCUGUAGGUGUCACACAAGCACACGCACACCUGUAGGUGUCACACACGCACACCUAGGUGUCUGUAUAGCACACGCACACCUGUAGAUGUCUGUGCUCUUGCGGUCGCACUAGUGUGGAAUUCUCGGGUGUCAAGG
B7: ENSMUSG00000029028.12|Lrrc47 (ssRNA)
RNA: GGGAGUUCUACAGUCCGACGAUCGCUUCGAUAUCCGCAUGCUACACCCUCCCUCCCCACGUGACUGUGGUCCGCUGACAGGCUCCUGUAGGUGUGGGUGUGCUGUAGGUGUCUGUGUGGGUGUGGGUGUGCUGUAGGUGUCUGUGUGGGUGUGGGUGUGCUAUAGGUAUCUGUGGGUGUGCUGUAGGUGUCUGUGUGGGUGUGCUGUAGGUGUCUGUGUAGGUGUGGGUGUGCUGUAGGUGUCUGUGUGGGUGUGCUAGGUGUCUGUAUAGGUGUGGGUGUGCUGUAGAUGUCUGUGUAGGUACUCUUGCGGUCGCACUAGUGUGGAAUUCUCGGGUGUCAAGG
B8: ENSMUSG00000034801.232|Sos2|152:160 (ssRNA)
RNA: GGGAGUUCUACAGUCCGACGAUCGCUUCGAUAUCCGCAUGCUAUAACUGUCUUUAAUCUCGUGUUAACUGAAAUUUUUGAAAAGUUUUUCCAGAUUAGUAAUAUUUAAACAGAAAAUACUUUAAAAAGCUUUAUUAAAUUUUUUAAUCAGGAUAAAGCUUUGCCAUUUGGAUACUAUCAUUCAAAGUGAUCAAGCAUACAUACUUAUGCUGAUAGUGCAGUAGCAGCCAUUGUAAAGUAGCCAAAAGCCACGUUGUUUAUCUACUGGUCUGUGGCCUUUUACUGUGCUUUGUAUCAGAGUUCUCUCUUGCGGUCGCACUAGUGUGGAAUUCUCGGGUGUCAAGG
B9: ENSMUSG00000031028.95|Tub (ssRNA)
RNA: GGGAGUUCUACAGUCCGACGAUCGCUUCGAUAUCCGCAUGCUAGGUGGUCAGCAGAAAGCACUCCCACUUCAAAAGGGCCCAUUAGGCCCAAAGGGGGUUAGGAGUGGUAGGGAUAGGUGCGUGGCAGGUCCCUGCUAGGAUUGCAGGGGCCUGGCCAUGUGUAUUAGCUGGAGGCUUAGAAUGCUAGCUCAUUUGUUGCUACAGAUUUGCCCAGUGCUUGCACACGUAAGAACCCAGCUCUCAAGGCCAAAUAUCUGAGUGGAUGGGGAUGAUAGGAGUCAUCCAGUAGACUCCCUACAUCACUCUUGCGGUCGCACUAGUGUGGAAUUCUCGGGUGUCAAGG

target: TDP-43 (Homo sapiens, UniProt Q13148 1-414); assay: RNA Bind-n-Seq with designed 260-mer pool; 25 mM Tris-HCl, 150 mM KCl, 3 mM MgCl2, BSA (printed 500 mg/mL), 20 units/mL SUPERase IN; pH not stated; 500 nM RNA pool, 1 h, 4 C; TDP-43 5, 50, 500 nM; high values mean tight binding; conditions: protein: recombinant; tags: SBP (GST cleaved off with PreScission; pGEX-GST-SBP)
Sequence (Q13148 whole entry): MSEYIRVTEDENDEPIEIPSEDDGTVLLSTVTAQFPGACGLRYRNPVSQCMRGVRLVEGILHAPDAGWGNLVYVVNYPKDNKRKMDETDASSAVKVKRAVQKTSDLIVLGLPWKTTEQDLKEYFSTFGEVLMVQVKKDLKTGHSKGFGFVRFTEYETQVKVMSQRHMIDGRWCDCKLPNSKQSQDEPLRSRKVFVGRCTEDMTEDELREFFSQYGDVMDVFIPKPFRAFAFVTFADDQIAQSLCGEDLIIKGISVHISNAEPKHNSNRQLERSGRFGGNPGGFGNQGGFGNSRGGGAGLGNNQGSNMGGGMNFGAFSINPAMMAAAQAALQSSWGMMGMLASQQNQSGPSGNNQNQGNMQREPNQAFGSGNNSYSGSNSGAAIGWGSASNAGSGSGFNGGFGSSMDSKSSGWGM
Procedure, shortened: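 Recombinant SBP-tagged TDP-43 at 5, 50 or 500 nM was captured on streptavidin beads, then incubated 1 h at 4 °C with 500 nM of an in vitro-transcribed 260-nt 3′ UTR oligo pool in 25 mM Tris-HCl, 150 mM KCl, 3 mM MgCl2, BSA and SUPERase IN. Bound RNA was washed, eluted with biotin, reverse transcribed, PCR-amplified and sequenced. Binding is R, each oligo's mapped-read-normalized abundance in the bound sample divided by its abundance in input. Duplicates used two independent protein batches.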

Compared with B1, B2 is higher in binding signal: 0.163 R (bound/input frequency ratio) for the first, 1.01 R (bound/input frequency ratio) for the second.

Going from B3 to B4, the binding signal rises from 1.21 R (bound/input frequency ratio) to 7.32 R (bound/input frequency ratio).

First: B5
Second: B6
The binding signal of the first is higher: 7.14 R (bound/input frequency ratio) for the first, 1.45 R (bound/input frequency ratio) for the second.

Compared with B7, B8 is lower in binding signal: 5.27 R (bound/input frequency ratio) for the first, 0.0144 R (bound/input frequency ratio) for the second.

For B9, the binding signal was 1.54 R (bound/input frequency ratio).
